Results as given in PubChem BioAssay AID2013 (Sanford-Burnham Center for Chemical Genomics, 2009).
Screen size: about 290,000 compounds; about 370 (0.13%) were called active.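 The calls were made as follows: active = spots per cell inhibited over 60%, with over 100 cells counted and total cytoplasm intensity under 500,000; inconclusive = wells with under 100 cells, flagged as likely toxic; inactive = the rest.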 The entries come from a sample that favours actives as a whole. Potency and affinity values are given separately.

Target: G-protein coupled receptor 55 (Homo sapiens) (UniProt Q9Y2T6)
Sequence (Q9Y2T6 whole entry, looked up): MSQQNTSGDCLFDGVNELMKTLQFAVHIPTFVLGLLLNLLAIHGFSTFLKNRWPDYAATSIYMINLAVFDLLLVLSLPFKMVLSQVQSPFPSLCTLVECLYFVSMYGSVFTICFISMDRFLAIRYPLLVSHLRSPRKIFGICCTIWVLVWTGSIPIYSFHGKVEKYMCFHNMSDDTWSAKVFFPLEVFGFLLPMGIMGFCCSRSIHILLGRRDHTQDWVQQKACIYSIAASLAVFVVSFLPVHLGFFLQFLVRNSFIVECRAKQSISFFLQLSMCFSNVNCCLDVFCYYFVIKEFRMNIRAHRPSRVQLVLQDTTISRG
Test: GPR55 antagonists blocking LPI-driven arrestin recruitment, primary screen, imaging, U2OS, beta-arrestin-GFP, LPI agonist (AID 2013);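 also: U2OS cells stably carrying GPR55 and arrestin-GFP stimulated by 5 µM LPI near EC80; imaged beta-arrestin-GFP aggregate spots per cell after agonist stimulation; plate controls were LPI-stimulated DMSO wells for no effect and DMSO wells without LPI for full effect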
Details: U2OS GPR55 beta-arrestin-GFP translocation imaging, LPI antagonism; at 10 µM; active compounds read high

| SMILES | inhibition |
| --- | --- |
| CCCC(=O)Nc1nc(C)c(C(C)=O)s1 | -16% (inactive) |
| CC(C)(C)C1=CC=C(C(C)(C)C)C(=O)C1=O | -11.4% (inactive) |
| CN(c1ccc(C(=O)NCCSCc2ccccc2)cc1)S(=O)(=O)c1ccccc1 | -5.5% (inactive) |
| CC(=NCCc1ccccc1)C1=C(O)COC1=O | 13.7% (inactive) |
| CSc1nc2ccc(S(=O)(=O)N3CCCCC3)cc2s1 | 10.7% (inactive) |
| Clc1cccc(-c2cc3nc4c(c(N5CCOCC5)n3n2)CCCC4)c1 | -8.9% (inactive) |
| O=C(Cn1c(=O)c(=O)n(Cc2ccccc2)c2ccc(Cl)cc21)Nc1cccc(F)c1 | -4.5% (inactive) |
| O=C(CC(=O)NCc1ccc(Cl)cc1)NCc1ccc(Cl)cc1 | 1.9% (inactive) |
| Clc1ncnc2c1oc1ccccc12 | 26.5% (inactive) |
| CC(=O)Oc1ccc2ccccc2c1C(NC(=O)Cc1ccccc1)c1ccc(Cl)cc1 (stereo unspecified) | 3.5% (inactive) |
| CCOC(=O)c1c(NC(=O)c2ccnn2C)sc(C)c1C | 1.1% (inactive) |
| CC(=O)Nc1ccc(S(=O)(=O)NCC(=O)OCC(=O)N2CCc3ccccc32)cc1 | -1.9% (inactive) |
| Cc1ccc(N(CC(O)CON=C2c3ccccc3-c3ccccc32)S(C)(=O)=O)cc1 (stereo unspecified) | 2.5% (inactive) |
| COc1ccc(S(=O)(=O)N2CCCOC2CNC(=O)C(=O)NCc2cccnc2)cc1 (stereo unspecified) | 13.9% (inactive) |
| O=C(COc1ccc([N+](=O)[O-])cc1)Nc1ccccc1N1CCCC1 | 7.8% (inactive) |
| COc1ccc(N2CCN(C(=O)NCc3ccc(C)cc3)CC2)cc1 | 1% (inactive) |
| CCCCCCOc1ccc(OCC(O)CN2C(=O)NC(C)(C)C2=O)cc1 (stereo unspecified) | -5.4% (inactive) |
| C=CCOc1ccc(/C=N/NC(=O)CN2CCOCC2)cc1OCC | -14.5% (inactive) |
| Cc1ccccc1NC(=S)N(CCCN1CCOCC1)Cc1cccs1 | 54.6% (inactive) |
| O=C(NCc1ccccn1)c1ccc2nc(C3CCCCC3)oc2c1 | -4.5% (inactive) |
| CN(C)c1ccc(C(=O)OCC(=O)Nc2ccc(N3CCOCC3)cc2)cc1 | 0.2% (inactive) |

| SMILES | inhibition |
| --- | --- |
| Cn1c(=O)n(C/C=C/c2ccccc2)c(=O)c2c1nc1n2CCCN1Cc1ccccc1 | 12.5% (inactive) |
| CC1=CC(C)(C)N2C(=O)C3(NCCc4c3[nH]c3ccccc43)c3cc(C)cc1c32 (stereo unspecified) | 6.1% (inactive) |
| Cc1nn(C(C)(C)C)c(OC(=O)c2ccco2)c1Sc1ccccc1 | 7% (inactive) |
| CC1=C(C(=O)OCc2ccccc2)C(c2ccc3ccccc3c2)NC(=O)N1CCCC(=O)O (stereo unspecified) | 1.7% (inactive) |
| CC(C(=O)Nc1cccnc1)n1cc([N+](=O)[O-])cn1 (stereo unspecified) | 9.4% (inactive) |
| CCOC(=O)c1c(NC(=O)C2=C(C)NC(=S)NC2c2ccc(F)cc2F)sc(C)c1C (stereo unspecified) | 10% (inactive) |
| Cc1sc2nc(CSc3nc4ccccc4c(=O)n3CCCN3CCOCC3)[nH]c(=O)c2c1C | 89.7% (active) |
| CCc1nc(NC(=O)Cc2csc(C)n2)sc1C(=O)OC | 14.5% (inactive) |
| c1ccc(CNc2nc(NCc3ccccc3)c3ccccc3n2)cc1 | 72% (active) |
| O=C(O)c1cccc(S(=O)(=O)Nc2ccc(OCc3ccccc3)cc2)c1 | 1.6% (inactive) |
| CCN1C(=NCCc2cccnc2)N[C@@H](c2ccccc2)C(C(=O)OC)=C1C | -18.1% (inactive) |
| COc1cc(NC(=O)CN2CCCCC2)c(C)cc1[N+](=O)[O-] | 10.9% (inactive) |
| CC(C)(C)SCCNC(=O)/C=C/c1ccccc1 | 2.8% (inactive) |
| Cc1ccccc1N=Nc1c(C)[nH]n(C(N)=S)c1=O | 93.2% (active) |
| Clc1cccc(-c2cc3nc4c(c(N5CCNCC5)n3n2)CCCC4)c1 | 90.4% (active) |
| Cc1cc(C)n(CC(=O)N/N=C/c2cccs2)n1 | 7.5% (inactive) |
| Oc1ccc(Nc2nc(-c3ccccc3F)nc3ccccc23)cc1 | 7.7% (inactive) |
| COc1cccc(-c2cc(=O)c3cc(NC(=O)c4ccc(Cl)cc4)ccc3[nH]2)c1 | -2.5% (inactive) |
| CCOC(=O)c1c(CN(C)C)n(-c2ccccc2)c2cc(Br)c(O)cc12 | 3.4% (inactive) |
| CCCCN(CC)C(=O)CSc1nc2c(sc(=S)n2-c2ccc(OCC)cc2)c(=O)[nH]1 | 6.8% (inactive) |
| Cc1ccc(C)c(-c2cc(C(=O)Nc3sc(C)c(C)c3C(N)=O)c3ccccc3n2)c1 | 18% (inactive) |

| SMILES | inhibition |
| --- | --- |
| COc1ccc(CN2CCN(CC(O)Cn3c4ccccc4c4ccccc43)CC2)cc1 (stereo unspecified) | 50.2% (inactive) |
| Cc1ccc(-c2ccccc2[C@@H]2C[C@H]3CN(C)C(=O)[C@]34CCCN24)o1 | -2.8% (inactive) |
| N=c1n(CC(=O)c2ccc([N+](=O)[O-])cc2)c2ccccc2n1Cc1ccccc1Cl | 8.7% (inactive) |
| CC1=NOC(=O)/C1=C/c1ccc(-c2ccc(Cl)cc2)o1 | 7.3% (inactive) |
| COc1ccccc1CNC(=O)CSc1nc2ccccc2c(=O)n1CCCN1CCOCC1 | 1.4% (inactive) |
| CSc1ccccc1C(=O)NCc1cccnc1 | -2.4% (inactive) |
| CCOC(=O)c1cc2c(=O)n3cccc(C)c3nc2n(C)c1=N | 4.1% (inactive) |
| CC(C)(C)OC(=O)NCc1ccc(CNC(=O)c2[nH]cnc2C(=O)N[C@@H](Cc2ccccc2)C(=O)OCc2ccccc2)cc1 | 35.5% (inactive) |
| CS(=O)(=O)CCC(C(=O)OCC(=O)c1ccc(Cl)cc1)N1C(=O)c2ccccc2C1=O (stereo unspecified) | -0.1% (inactive) |
| COc1cc2c(cc1OC)-c1nc3ccccc3c(=O)n1C(C)(C)C2 | 4.8% (inactive) |
| COc1cc(NC(=O)c2cc(C)no2)cc(OC)c1OC | 3.4% (inactive) |
| O=C(Nc1ccccc1N1CCOCC1)c1cccc(NS(=O)(=O)c2ccc(F)c(F)c2)c1 | 2.6% (inactive) |
| COc1ccc(N2CCN(S(=O)(=O)c3ccc(Cl)s3)CC2)cc1 | -2% (inactive) |
| COc1cc(C2c3c(oc4ccc(C)cc4c3=O)C(=O)N2c2cc(C)ccn2)cc(OC)c1OC (stereo unspecified) | 17.6% (inactive) |
| CCOC(=O)c1[nH]c2ccc(Cl)cc2c1NC(=O)/C=C/c1ccc2c(c1)OCO2 | -10.3% (inactive) |
| O=C(Nc1ccccc1)C(Cl)C(=O)c1ccccc1 (stereo unspecified) | 6.1% (inactive) |
| COc1ccc(C2c3c(-c4ccccc4O)n[nH]c3C(=O)N2Cc2ccco2)cc1OC (stereo unspecified) | -6.4% (inactive) |
| O=C(CSc1nnc(C2CCCCC2)n1Cc1ccccc1)NCc1ccco1 | -1.4% (inactive) |
| CCOC(=O)c1c(N)sc(-c2ccccc2)c1C | -6.5% (inactive) |
